Data: PubChem BioAssay (NCI)
Compounds without any hit were thinned out: in the full panel of roughly 83,000, 20% have a hit.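 Note: values are percent growth. 100 is the growth of untreated cells, values between 100 and 0 indicate rising inhibition; between -100 and 0 indicates cell death.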 A number with no mark means an inactive call. Active and inactive are the calls of the source. How the source made its calls: active means growth percent below 10; inactive means the rest.

Legend:
Experiment in all cases: NCI-60 one-dose screen, 48 h (100 = growth as untreated, 0 = no growth, -100 = all killed)
Conditions in all cases: 10 µM unless noted
HCT-15 colon = test system: HCT-15 colon
HT29 colon = test system: HT29 colon
SNB-75 CNS = test system: SNB-75 CNS
SNB-19 CNS = test system: SNB-19 CNS
U251 CNS = test system: U251 CNS
PC-3 prostate = test system: PC-3 prostate
SK-MEL-5 melanoma = test system: SK-MEL-5 melanoma
UACC-62 melanoma = test system: UACC-62 melanoma
SK-MEL-28 melanoma = test system: SK-MEL-28 melanoma
SK-MEL-2 melanoma = test system: SK-MEL-2 melanoma
EKVX NSCLC = test system: EKVX NSCLC
SN12C renal = test system: SN12C renal
UO-31 renal = test system: UO-31 renal
TK-10 renal = test system: TK-10 renal
ACHN renal = test system: ACHN renal
CAKI-1 renal = test system: CAKI-1 renal
A498 renal = test system: A498 renal
CCRF-CEM leukemia = test system: CCRF-CEM leukemia
MOLT-4 leukemia = test system: MOLT-4 leukemia

| Compound | growth (HCT-15 colon) | growth (HT29 colon) | growth (SNB-75 CNS) | growth (SNB-19 CNS) | growth (U251 CNS) | growth (PC-3 prostate) | growth (SK-MEL-5 melanoma) | growth (UACC-62 melanoma) | growth (SK-MEL-28 melanoma) | growth (SK-MEL-2 melanoma) | growth (EKVX NSCLC) | growth (SN12C renal) | growth (UO-31 renal) | growth (TK-10 renal) | growth (ACHN renal) | growth (CAKI-1 renal) | growth (A498 renal) | growth (CCRF-CEM leukemia) | growth (MOLT-4 leukemia) |
| --- | --- | --- | --- | --- | --- | --- | --- | --- | --- | --- | --- | --- | --- | --- | --- | --- | --- | --- | --- |
| CC1=C(C(=O)c2ccccc2)C(c2ccc(-n3cncn3)cc2)n2c(nc3ccccc32)N1 (centres undefined) | 83.9% | 93.7% | 76.4% | 74.9% | 71.7% | 78.7% | 89.7% | 70.6% | 106% | 101% | 64.4% | 79.4% | -22.7% (active) | 104% | 88.8% | 62.8% | 113% | 70.9% | 66.9% |
| NS(=O)(=O)c1ccc(-n2cc(-c3cccc(NC(=O)c4cc(C(F)(F)F)cc(C(F)(F)F)c4)c3)nn2)cc1 | 85.7% | 46.6% | 37.5% | 25% | 11.7% | 52% | 90.5% | 73.8% | 81.5% | 81.8% | 63.8% | 74.7% | 102% | 72.9% | 66.1% | 75.3% | 152% | 75.4% | 75.1% |
| COc1cc2c(c(OC)c1OC)C(=O)CC(c1cccc(NC(=O)c3cc([N+](=O)[O-])ccc3Cl)c1)O2 (centres undefined) | -0.987% (active) | 23.2% | 12.9% | 52.6% | 30.7% | 42.7% | 23.3% | 45.2% | 34.1% | 15% | 52.3% | 24% | 29.9% | 65.8% | 6.5% (active) | 20.8% | 131% | 22.8% | 14.4% |
| COc1cccc(COc2ccc(NC(=O)Nc3ccc(Cl)c(C(F)(F)F)c3)cc2)c1 | 11.8% | 43.5% | 32.1% | 24.6% | 31.8% | 16.3% | -77% (active) | 38% | 69.6% | 51.5% | 35.2% | 33% | 7.91% (active) | 45.1% | 11.2% | 24.2% | 35.3% | 34.1% | 28.1% |
| Cn1cc(-c2nc(N)nnc2-c2c[nH]c3ccc(Br)cc23)c2cccnc21 | 33.2% | 23.1% | 31.3% | 52.7% | 39.5% | 59.9% | 26.3% | 53.9% | 59.9% | 30.5% | 67.4% | 49.8% | 48.9% | 90.4% | 50.6% | 47.9% | 131% | 36.1% | 27.5% |
| O=C(/C=C/c1ccc(O)c(O)c1)NC1CCOC1O (centres undefined) | 94.6% | 113% | 91.6% | 98.8% | 95.4% | 95.4% | 103% | 104% | 107% | 113% | 97.1% | 96.4% | 80.4% | 109% | 104% | 92.9% | 109% | 96.4% | 96.3% |
| CC1=C(C(=O)c2ccccc2)C(c2cccc(Cl)c2Cl)n2c(nc3ccccc32)N1 (centres undefined) | 68.7% | 54.6% | 43% | 39.3% | 16.9% | 45% | 54.5% | 36.6% | 90.2% | 76% | 46.3% | 53.6% | 67.7% | 102% | 71.9% | 47% | 116% | 40.5% | 45.6% |
| O=C(O)c1ccc(-c2ccc(/C=N/NC(=O)c3[nH]c4ccc(Br)cc4c3-c3ccccc3)s2)cc1 | -34.6% (active) | -7.12% (active) | -11.3% (active) | 14.4% | 14.5% | 18.7% | -49.6% (active) | -51.9% (active) | 11.9% | -43% (active) | 13.3% | 11.5% | 24.7% | 22.8% | 14.2% | 20% | 40% | 7.68% (active) | 10.7% |
| COCOc1cc2oc(C(=O)N[C@@H](Cc3ccccc3)C(O)C(=O)NCc3ccccc3)c(C)c(=O)c2cc1OCOC (some centres undefined) | 94.4% | 77.5% | 21.7% | 47.3% | 41.3% | 101% | 49.9% | 63.6% | 70.9% | 79.7% | 107% | 51.9% | 87.1% | 63.2% | 66.9% | 84.7% | -35.2% (active) | 104% | 97.3% |
| CN(C)CCn1c2ccccc2c2nc3cc4ccccc4cc3nc21 | -35.8% (active) | -50.4% (active) | 43% | 28.9% | -69.3% (active) | 3.43% (active) | 14.6% | 57.2% | -80.1% (active) | 60.1% | 36.8% | 32.3% | 12.3% | 53% | 7.52% (active) | 4.76% (active) | 80.8% | 18.3% | 7.22% (active) |
| CSc1ccccc1NC(=O)c1ccc2nn(/C(C#N)=C/c3ccccn3)nc2c1 | -62.8% (active) | -91.9% (active) | 48.1% | 12.3% | -81.6% (active) | -57.7% (active) | -88.8% (active) | -89.6% (active) | -91.4% (active) | -67% (active) | -98.5% (active) | -59.2% (active) | -100% (active) | -98.4% (active) | -99% (active) | -87.3% (active) | 93.7% | -34.7% (active) | -22.3% (active) |
| O=C1NC(=O)c2c1c1c3cc(Br)ccc3[nH]c1c1oc3ccc(F)cc3c21 | 21.5% | 36.4% | -11.6% (active) | -16.9% (active) | -55.5% (active) | -66% (active) | 2.9% (active) | 0.264% (active) | -20.7% (active) | -58.3% (active) | 20.7% | -39.1% (active) | 10.8% | 66.7% | -72.5% (active) | -64.8% (active) | -83.1% (active) | 2.94% (active) | -5.4% (active) |
| CC(=O)Oc1ccccc1C(=O)[Se]CC(=O)Nc1cccc(C(F)(F)F)c1 | -79.8% (active) | -38.7% (active) | -39.2% (active) | -78.5% (active) | -48.3% (active) | 24.9% | -86.4% (active) | -56.7% (active) | -58.8% (active) | -21% (active) | -96.7% (active) | -80.3% (active) | -85% (active) | -83.8% (active) | -34.8% (active) | -74.4% (active) | -61% (active) | 24.6% | 11.7% |
| COc1cc2c(c(OC)c1OC)C(=O)CC(c1cccc(NC(=O)c3cc(N)ccc3Cl)c1)O2 (centres undefined) | 22.3% | 79.9% | 43.7% | 77.4% | 65.6% | 47.3% | 35.8% | 61.7% | 56.8% | 32.7% | 78.7% | 64.6% | 51.5% | 106% | 50.6% | 50.3% | 105% | 22.5% | 21.5% |
| COc1ccc(-c2cc(C(=O)NCc3ccccc3)nn2-c2ccc(S(C)(=O)=O)cc2)cc1OC | 108% | 102% | 62.5% | 95.2% | 99.2% | 110% | 97.1% | 111% | 134% | 119% | 97.5% | 88.1% | 77% | 106% | 104% | 87.1% | 99.9% | 101% | -4.09% (active) |
| Cc1c(C(=O)NNC(=O)Nc2ccc(Cl)cc2)nnn1-c1ccc(Br)cc1 | 97% | 97.2% | 90.2% | 91.4% | 104% | 103% | 99.4% | 88.7% | 96.5% | 109% | 88% | 103% | 75.7% | 96.1% | 99.7% | 83.9% | 99.8% | 89% | 83.5% |
